In all, about 360,000 compounds went through this assay and about 4,500 (1.2%) were called active. No stated cut-off is given here; in the data, active means inhibition above about 30%; inactive means the rest. What follows is part of a selection rich in actives, with near analogues and random picks from the rest.

This experiment is described as follows: inhibition of GDH and TPI enzymes – biochemical, absorbance, full deck, artefact control for M. tuberculosis FBA inhibitor project, primary screen (AID 588335).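 Further: 0% = DMSO wells and 100% = wells lacking the enzyme.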 The conditions noted are these: GDH-TPI coupled enzyme counterscreen, NADH absorbance; at 4.8 µM; stronger effect = higher value.
Regarding `Cc1ccc(NC2=NC(c3ccccc3)n3c(nc(C)cc3=O)N2)cc1` (stereo unspecified), the inhibition was 4.69% (inactive). With `Oc1c(Br)cc(/C=N/NC(=S)NCC2CCCO2)cc1Br` (stereo unspecified), the inhibition is 37.8% (active). The value for `CN(CC(=O)NCCc1ccc(S(N)(=O)=O)cc1)CC(=O)Nc1ccc(Cl)cc1` was 2.64% (inactive); that for `COCCNc1cc(NCCOC)c([N+](=O)[O-])cc1[N+](=O)[O-]` was 15.1% (inactive). Turning to `O=C(CN1C(=O)NC2(CCCCCC2)C1=O)Nc1ccc([N+](=O)[O-])cc1`, the inhibition is 22.4% (inactive). The value for `O=C(/C=C/Nc1ccccc1)c1cnc(-c2ccccc2)s1` was 3.77% (inactive). For the compound `Cc1cc(=O)oc2c3c(cc(OCC(=O)NCCC(=O)N[C@@H](C)C(=O)O)c12)OC(C)(C)CC3`, the inhibition is 15.1% (inactive). With `Cn1c(=O)cc(OCC(=O)N2CCN(c3ccccc3F)CC2)c2ccccc21` the figure was 2.59% (inactive); with `Cc1c(O)c(C)c2c(c1O)C(=O)C[C@@H](c1ccccc1)O2`, 31% (active). The value for `Cc1ccccc1Nc1scc(-c2ccc(Br)cc2)[n+]1-c1ccccc1C` was -1.89% (inactive); that for `Cc1ccccc1-n1cc(CNC(=O)CC2C(=O)NCCN2C/C=C/c2ccccc2)cn1` (stereo unspecified) was -1.22% (inactive). As for `O=C(NCCN1C(=O)S/C(=C\c2cccnc2)C1=O)c1cccc(OC(F)F)c1`, the inhibition is 8.86% (inactive). The value for `Cc1cc(C)c(C)c(S(=O)(=O)N2CCN(C(=O)c3ccc4c(=O)n5c(nc4c3)CCC5)CC2)c1C` was 5.92% (inactive). In the case of `CCCOc1cccc(C(=O)Nc2nnn(CCC)n2)c1`, the inhibition is 3.11% (inactive).

With `Cc1cc([N+](=O)[O-])c(-c2ccc(/C=N/n3cnnc3)o2)cc1Cl`, the inhibition was 34.8% (active). The value for `CN1CCN(C(=O)CCc2ncc(C(F)(F)F)cc2Cl)CC1` was -4.79% (inactive); that for `COC(=O)Cc1cnc(NC(=O)CSc2nc(C(C)C)cc(=O)[nH]2)s1` was -1.15% (inactive). The value for `COc1ccc(/C=N/N=C/c2c[nH]c(=O)c(C#N)c2Nc2ccccc2)cc1` was 50.2% (active); that for `O=C(COC(=O)/C=C/c1cn(-c2ccccc2)nc1-c1cccnc1)Nc1ccc(Cl)cc1Cl` was -1.11% (inactive); that for `COc1ccccc1C(=O)Nc1ccnn1C1CCN(C(=O)C(C)(C)C)CC1` was 2.52% (inactive).

`CSc1ccc(/C=C2\NC(=O)NC2=O)cc1`: the inhibition is 27.3% (inactive). The value for `COc1ccc(C(=O)N2CCN(c3ncccn3)CC2)cc1S(=O)(=O)N1CCOCC1` was 3.64% (inactive). The value for `Cc1cn(C)c(=O)n(C)c1=O` was -2.08% (inactive); that for `Cn1c(=O)[nH]c(=O)c2c1nc(NCCCn1ccnc1)n2Cc1cccc(Br)c1` was 33.2% (active). With `O=c1cccc(-c2ccc(Br)cc2)o1` the figure was 17.6% (inactive); with `COc1ccc(C2=NS(=O)(=O)N(C)C(C(=O)NC(C)c3ccccc3)=C2)cc1` (stereo unspecified), 23.1% (inactive); with `CCN(C(=O)COC(=O)c1cc(S(=O)(=O)N2CCc3ccccc32)ccc1OC)C1CCS(=O)(=O)C1` (stereo unspecified), -2.55% (inactive). With `COC(=O)c1ccc(NC(=O)C23CC4CC(C2)CC(n2cnc(Cl)n2)(C4)C3)cc1`, the inhibition was 7.31% (inactive). With `CC(C)NS(=O)(=O)c1ccc(NC(=O)c2cccnc2)cc1` the figure was -0.48% (inactive); with `COc1ccc(OC)c(/C=N/NC(=O)CSc2nnc(C)n2-c2ccccc2)c1`, 30.2% (inactive). With `O=C(O)C1CCCN1S(=O)(=O)c1ccc2c(c1)CCC2` (stereo unspecified) the figure was -0.82% (inactive); with `CC1CCCCC1NC(=O)COC(=O)Cc1ccc(Br)cc1` (stereo unspecified), 0.32% (inactive). For `CCCc1ccc(-c2c(C)sc(NC(=O)c3ccnn3C)c2C#N)cc1`, the inhibition is 17.4% (inactive). The value for `COC(=O)c1sc2[nH]c(=S)n(N)c(=O)c2c1C` was 31.6% (active); that for `NC(=O)CSc1nnc(NC(=O)c2ccc(Br)o2)s1` was 32.8% (active); that for `N#C/C(C(=S)Nc1ccccc1)=C1/NN=C(N2CCOCC2)N1c1ccccc1` was 6.29% (inactive). With `Cc1c(C)c2c(OCC(=O)N[C@@H](C(=O)O)c3ccccc3)cc3c(c2oc1=O)CCC(C)(C)O3` the figure was 35.3% (active); with `C=CC(COCc1ccccc1)N(Cc1ccccc1)S(=O)(=O)c1ccccc1Br` (stereo unspecified), 9.24% (inactive). The value for `CCOc1ccc(NC(=O)CSc2nc3ccccc3c(=O)n2Cc2cccs2)cc1` was 6.55% (inactive); that for `CC1(C(=O)NCc2ccc(F)c(F)c2)Cc2c(-c3ccc4c(c3)OCO4)ccnc2O1` (stereo unspecified) was 0% (inactive).

Regarding `Cc1cccc(C(C)C)c1NC(=O)COC(=O)C1CC(=O)N(Cc2ccccc2)C1` (stereo unspecified), the inhibition is -2.1% (inactive). With `O=c1c2ccccc2[nH]c(=S)n1-c1cccc(Cl)c1` the figure was 9.09% (inactive). As to `Cc1ccc(-c2nc3ccccc3[nH]c2=O)cc1`, the inhibition was 32.1% (active).

As to `CC1(C)CC(=O)C/C(=N\NC(=O)c2cccs2)C1`, the inhibition is 17.8% (inactive). Turning to `O=C(Oc1cccc(N2C(=O)C3C4c5ccccc5C(c5ccccc54)C3C2=O)c1)c1ccco1` (stereo unspecified), the inhibition is 10.9% (inactive).

For the compound `CC(=O)C1=C(O)C(=O)N(c2ccc(Br)cc2)C1c1ccc([N+](=O)[O-])cc1` (stereo unspecified), the inhibition is 21.6% (inactive). With `CC1(C)Cc2ccccc2-c2nnc(-c3cccc(O)c3)n21` the figure was 3.02% (inactive). For the compound `Cc1cccc(C)c1NC(=O)CNC(=O)c1ccc2c(c1)OCCO2`, the inhibition is -1.08% (inactive). As to `CC(C)(C)c1cc[n+](-c2[nH]c(=O)sc2/C=N/N=C(\[O-])c2ccccc2)cc1`, the inhibition is 32.8% (active). The value for `CC(C)=CCCC(C)CN1CCC(n2nccc2NC(=O)c2ccccc2)CC1` (stereo unspecified) was -14.4% (inactive); that for `Cc1ccc(NC(=O)CS(=O)CC(=O)N(c2ccccc2)C(C)C(=O)NC2CCCC2)cc1` (stereo unspecified) was 7.17% (inactive); that for `Cc1cc(=O)oc(C)c1C(=O)NCc1ccc(F)cc1` was 16.2% (inactive).

For `CCNC(=S)N(CCN(CC)CC)Cc1cc2cc3c(cc2[nH]c1=O)OCO3`, the inhibition was 40.6% (active). The value for `CCCN(c1ccc(C)cc1)c1nc(=O)c2cccnc2s1` was 8.86% (inactive).

As for `COc1cc(/C=C/C(=O)OCC(=O)N2CCOCC2)ccc1OCC#N`, the inhibition is 5.68% (inactive). With `CCN(CC)CCCNC(=S)N(CCO)Cc1cc2cc3c(cc2[nH]c1=O)OCO3` the figure was 10.3% (inactive).
